For 54 molecules, INHIBITION results are on record in ChEMBL document CHEMBL4513216, “Probing the Open Global Health Chemical Diversity Library for Multistage-Active Starting Points for Next-Generation Antimalarials” (ACS Infect Dis, 2020).

Each structure is given as a SMILES string. Hit rate of the full screen: of about 68,000 compounds, about 2,700 (4%) showed an effect of 50% or more. The entries come from a sample that favours strong results as a whole.

This experiment relates to Plasmodium berghei. The experiment is described as follows: Screen against P. berghei liver stage (PbLuc), transformed with Luciferase, at 2uM. It counts as functional, HepG2. The conditions noted are these: tested at 2 uM.
Regarding `O=C1NCCCc2c1oc1ccc(O)c(CN3CCOCC3)c21`, the INHIBITION is 10.49%.
In the case of `CN1CC2(CNCCN(C(=O)Nc3ccccc3)C2)CC1=O` (centres undefined), the INHIBITION was found to be 56.21%.
Then `COCCN(Cc1cccs1)C(=O)c1ccc(=O)n(C)c1`, with 29.13%.
Then `CC1CN(Cc2ccccc2)CCCN1CCCS(C)(=O)=O` (centres undefined), with 53.99%.
For `O=C(Nc1ccccc1)N1CCc2nc(C(=O)N3CCCC3)sc2CC1`, the INHIBITION was -18.86%.
Consider `Cc1noc(CCCC(=O)NC(C)c2cccnc2)n1` (centres undefined), for which the INHIBITION is recorded as -19.76%.
Then `CN(C)C(C(=O)N1CC(Oc2ccccc2F)C1)c1ccccc1F` (centres undefined), with 19.07%; and `COc1cccc(CC(=O)NC(C)c2nc3cccnc3n2C(C)C)c1` (centres undefined), with 74.83%; and `CCN(CC1CCCO1)C(=O)Nc1ccc(F)cc1OC` (centres undefined), with 22.1%.
Then `Cc1cc(CN2CC[C@H]3C[C@H](C(=O)N4CCC(C)CC4)O[C@H]3C2)no1`, with 34.88%.
Then `COC(=O)C1CCN(C(=O)Cn2ccc(-c3ccccc3)n2)CC1`, with -7.16%; and `COc1cc(N2CCC3(CCN(Cc4nccs4)CC3)C2)ncn1`, with 7.71%; and `Cc1nc(-c2cc(C(=O)O)co2)cs1`, with 9.95%.
With `Cc1ncc(C(=O)NCCNc2ccncc2)s1`, the INHIBITION worked out at -60.22%.
Then `CCn1cc(CN2CCC(O)(Cn3ccc4ncccc43)CC2)cn1`, with 22.39%; and `Cc1nc(C)c(CC(=O)N2C[C@@H](C(=O)O)[C@H](c3ccccc3C)C2)s1`, with -57.67%.
Then `O=S(=O)(CC1CC1)c1ncc(CN2CCOCC2)n1CC1CCCO1` (centres undefined), with 3.49%.
Consider `Cc1ccc(CN2Cc3c(C(=O)N4CCCC4)nn(C)c3C2)s1`, for which the INHIBITION is -64.97%.
Then `CCn1nc(C)c2c1cnn2CCNS(=O)(=O)c1ccccc1`, with 0.36%.
Then `Cc1csc2c(N3CCNC(C(=O)Nc4ccc(F)cc4)C3)ncnc12` (centres undefined), with -17.67%; and `Brc1csc(CNCc2nnc3n2CCC3)c1`, with 26.81%; and `COc1ncccc1CNC(=O)c1ccco1`, with 51.46%.
Then `CCn1ccnc1CN1CCN(CC(O)CN2CCOCC2)CC1` (centres undefined), with 38.68%; and `O=C(O)c1ncccc1OCC(F)(F)F`, with 55.73%; and `O=C(c1ccco1)N1Cc2cnn(CC3CC3)c2C(COCC2CC2)C1` (centres undefined), with 14.09%.
On to `COCCNc1nc2c(c(NCc3ccncc3)n1)CCNCC2`, for which the INHIBITION is -21.16%.
Then `Cc1ccc(CNc2cnn(CC(F)F)c2)cc1C`, with 55.43%; and `c1csc(-c2noc(C3CNC3)n2)c1`, with 5.98%.
Then `CN1CCN(CC2CC2)C(=O)c2cnc(N3CCC(CO)CC3)nc21`, with -13.87%; and `N#Cc1c(N2CCN(CC3CCOC3)CC2)nc2ccccn12` (centres undefined), with 83.18%; and `O=C(NCCNc1ncccn1)N1CCc2ccccc2C1`, with -17.17%.
On to `CN1CCO[C@@H]2CN(C(=O)NCc3ccccc3)CC[C@@H]2C1`, for which the INHIBITION stood at 69.86%.
Regarding `O=C(c1ccsc1)N1CCO[C@@H]2CN(Cc3cccs3)C[C@@H]2C1`, the INHIBITION worked out at 78.93%.
As to `Cc1cccc(CN2CC3(CCN(C4CCOC4)CC3)OCC2=O)n1` (centres undefined), the INHIBITION is reported as 15.98%.
Then `Cc1ccc(N(C)CC(O)COCc2ccccc2F)c(C)c1` (centres undefined), with 25.92%; and `O=C(Nc1nccs1)N(CCO)Cc1ccsc1`, with -14.3%.
Then `CNC(=O)c1ccccc1NCc1ncnn1C`, with 54.03%; and `Cc1cc(C(=O)N2CCc3c(CN(C)C)nn(C)c3C2)[nH]n1`, with 28.2%.
Then `CCn1cc(CNCCNc2ncc(Cl)cc2Cl)cn1`, with -30.98%; and `CN(C)CC1CN(Cc2nc(-c3ccccn3)no2)CCO1` (centres undefined), with 69.11%.
For the molecule `CCN1CCN(C(=O)c2nc(C)n(-c3ccccc3Cl)n2)CC1`, the INHIBITION worked out at -18.67%.
Then `CCc1ccc(O)c(C(=O)N2CCN(CC(=O)N(CC)CC)CC2)c1`, with -19.78%; and `Cc1nc(CN2CCC3(C2)CN(C(=O)c2conc2C)C3)cs1`, with 3.95%; and `COc1cc(NCCNC(=O)c2ccc3[nH]ccc3c2)cc(OC)c1`, with 57.75%.
Then `CNS(=O)(=O)c1cccc(CNC(=O)c2cnn(C)c2C)c1`, with -2.2%; and `c1cncc(C2COC3(CCN(Cc4ccsc4)CC3)C2)c1` (centres undefined), with 32.85%.
Then `CN(Cc1cccc(OCCO)c1)Cc1cccc2ncccc12`, with 37.5%; and `Cc1ccnn1CCC(=O)N1CCN(C2CCc3ccccc3C2)CC1` (centres undefined), with 14.13%; and `O=C(c1ccco1)N1CCOC2(COCCN(c3ncccn3)C2)C1` (centres undefined), with 36.06%.
As to `O=C(N1CCCC1)N1CCc2onc(COc3cccnc3)c2C1`, the INHIBITION was 11.79%.
Then `O=C(O)c1cc(C2CC2)nc2c(Cl)cnn12`, with 0.89%; and `CC(=O)N(C)CC(=O)NCC1(c2cccc(C)c2)CCCC1`, with 54.29%.
Then `Cn1c(C(F)(F)F)nn(CCNC(=O)CSCc2ccccc2)c1=O`, with -30.06%; and `CCOC(=O)C(C)Nc1cccc(COCc2ccco2)c1` (centres undefined), with -5.44%.
